# Experimental data: the supplement of paper PMC6763611
# Test system: Plasmodium falciparum NF54
# Test: growth inhibition relative to untreated control; higher = more inhibition
# Settings: 5 µM; MM + chorismate end-products (CM screening medium); 72 h
# Method in brief: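 Ring-stage P. falciparum NF54 parasites at 1% hematocrit and 1% parasitemia were dispensed at 100 μL/well into dark 96-well half-area plates and given a single dose of test compound at 5 μM or 1 μM for 72 h at 37 °C. Incubation took place in minimal RPMI, either alone or supplemented with the chorismate end-products folate (2.2 μM), pABA (7.3 μM), pHBA (7.3 μM), tyrosine (111 μM), phenylalanine (90 μM) and tryptophan. Growth inhibition was determined with SYBR Green relative to untreated wells, using uninfected erythrocytes for background.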
row,SMILES,growth inhibition [%]
1,COc1cc(NC(C)CCCN)c2ncccc2c1 (stereo not drawn),64.3
2,COc1ccc(C2(C(=O)Nc3ccc(Br)cc3)CCCC2)cc1,< 0
3,CC(C)(C)c1cc(C(=O)N2CCN(c3nccnc3C#N)CC2)n(Cc2ccccc2)n1,92.9
4,O=C(C(Cc1c[nH]c2ccccc12)NS(=O)(=O)c1ccc(Cl)cc1)N1CCCCC1 (stereo not drawn),96.8
5,CC(C)n1nc(-c2cc3c(Cl)cccc3[nH]2)c2c(N)ncnc21,57.9
6,CC(C)c1ncc(-c2ccncc2)c([C@H]2CC[C@H](CNC(=O)c3cccnc3)CC2)n1,92.5
7,COc1cccc(-n2nnnc2S(C)(=O)=O)c1,35
8,O=C(NC1CC1)c1ccc(N2CCOc3ccc(Cl)cc32)s1,95.1
9,COc1ccc(CCN2CCC(NCc3cccc(N(C)C)c3)CC2)cc1,> 100
10,O=C(c1ccco1)N(CCCn1ccnc1)c1nc2c(Cl)cccc2s1,> 100
11,NCC(c1cccs1)S(=O)(=O)c1ccccc1 (stereo not drawn),< 0
12,C[C@H]1COc2c(N3CCN(C)CC3)c(F)cc3c(=O)c(C(=O)O)cn1c23,5.29
13,CCOc1ccc(-c2nc(CNCCc3ccc(F)cc3)cs2)cc1,28.1
14,Cc1cc(Nc2ccc(C(F)(F)F)cc2)n2ccnc2n1,97.3
15,COc1cccn2c(C(=O)N3CCCCC3)c(C(F)(F)F)nc12,< 0
16,COc1cc(C2=NCCN2)cc2cc(-c3ccc(C4=NCCN4)cc3)oc12,98.4
17,O=C(Nc1cccc(Cl)c1)c1cnc(N2CCN(c3ccncc3)CC2)c(Cl)c1,99.9
18,CS(=O)(=O)N1CCC(CCn2nc(Cc3cccc4ccccc34)c3c(N)ncnc32)CC1,41.3
19,Cc1noc(C)c1C(=O)N1CCCC(c2[nH]c3c(C)cccc3c2-c2ccncc2)C1 (stereo not drawn),92.6
20,CNC1C(OC2C(OC3C(O)C(O)C(N=C(N)N)C(O)C3N=C(N)N)OC(C)C2(O)C=O)OC(CO)C(O)C1O (stereo not drawn),< 0

row,SMILES,growth inhibition [%]
1,COC(=O)c1c(NC(=O)c2cc3ccccc3oc2=O)sc2c1CCN(Cc1ccccc1)C2,5.7
2,CC(C)(C)C(=O)N(CCCCCCN1C[C@H](O)[C@@H](O)[C@H](O)[C@H]1CO)C1CCCCCC1,< 0
3,N=C(N)Nc1ccc(-c2ccc(-c3ccc(N=C(N)N)c(Cl)c3)o2)cc1Cl,97.4
4,CC(C)(C)c1cc(C(=O)Nc2cccnc2)cc(C(=O)Nc2cccnc2)c1,87.5
5,Clc1ccc(-n2cc(COc3ccnc4ccccc34)nn2)cc1,32.4
6,CCc1c(C)nc(-n2nc(C)cc2NC(=O)c2ccccc2SC)[nH]c1=O,86.1
7,CC(C)C(C(=O)Nc1ccc(S(=O)(=O)N(C)C)cc1)c1ccc(Cl)cc1 (stereo not drawn),98.6
8,COc1cc(OC)cc(C(=O)NCC2Cc3cc(Cl)cc(-c4ccncc4)c3O2)c1 (stereo not drawn),93
9,Cc1ccc2cc(C3NC(=O)c4ccccc4N3)c(Cl)nc2c1 (stereo not drawn),95.2
10,O=C(Nc1c(O)cccc1-c1nc2c(C(=O)O)cccc2o1)c1cc(-c2ccccc2)on1,< 0
11,C[C@H](C(N)=O)N1CCCC[C@@H]1c1ccc(OCc2cccc(F)c2)cc1,14.2
12,O=C(c1ccc(NCCO)cc1)C1C[C@H]1c1ccc(Cl)cc1 (stereo partly drawn),91.8
13,O[C@@H](c1cc(C(F)(F)F)nc2c(C(F)(F)F)cccc12)[C@H]1CCCCN1,91.5
14,Cc1nn2c(O)c3c(nc2c1-c1ccc(F)cc1)CCCC3,36.7
15,CN1CCC(NCc2cccc(-c3ccc(S(=O)(=O)NCc4ccccc4)cc3)c2)CC1,96
16,COc1cc(CN2CCC3(C=Cc4ccccc43)CC2)cc2c1OCO2,< 0
17,O=C(c1cc2ccccc2o1)N1CCN(Cc2ccc3c(c2)OCO3)CC1,< 0
18,CC(C)(C)[C@H]1CC[C@H](CC2=C(O)C(=O)c3ccccc3C2=O)CC1,94.8
19,CO[C@H]1/C=C\O[C@@]2(C)Oc3c(C)c(O)c4c(O)c(/c(=C/NN5CCN(C)CC5)c(O)c4c3C2=O)=N\C(=O)/C(C)=C\C=C/[C@H](C)[C@H](O)[C@@H](C)[C@@H](O)[C@@H](C)[C@H](OC(C)=O)[C@@H]1C,> 100

# Same assay, conditions: 5 µM; minimal medium (MM); 72 h
row,SMILES,growth inhibition [%]
1,COc1cc(NC(C)CCCN)c2ncccc2c1 (stereo not drawn),38
2,COc1ccc(C2(C(=O)Nc3ccc(Br)cc3)CCCC2)cc1,2.98
3,CC(C)(C)c1cc(C(=O)N2CCN(c3nccnc3C#N)CC2)n(Cc2ccccc2)n1,92
4,O=C(C(Cc1c[nH]c2ccccc12)NS(=O)(=O)c1ccc(Cl)cc1)N1CCCCC1 (stereo not drawn),88.7
5,CC(C)n1nc(-c2cc3c(Cl)cccc3[nH]2)c2c(N)ncnc21,15.9
6,CC(C)c1ncc(-c2ccncc2)c([C@H]2CC[C@H](CNC(=O)c3cccnc3)CC2)n1,92
7,COc1cccc(-n2nnnc2S(C)(=O)=O)c1,8.78
8,O=C(NC1CC1)c1ccc(N2CCOc3ccc(Cl)cc32)s1,91.5
9,COc1ccc(CCN2CCC(NCc3cccc(N(C)C)c3)CC2)cc1,94.6
10,O=C(c1ccco1)N(CCCn1ccnc1)c1nc2c(Cl)cccc2s1,92.8
11,NCC(c1cccs1)S(=O)(=O)c1ccccc1 (stereo not drawn),4.01
12,C[C@H]1COc2c(N3CCN(C)CC3)c(F)cc3c(=O)c(C(=O)O)cn1c23,15.8
13,CCOc1ccc(-c2nc(CNCCc3ccc(F)cc3)cs2)cc1,27.2
14,Cc1cc(Nc2ccc(C(F)(F)F)cc2)n2ccnc2n1,94.4
15,COc1cccn2c(C(=O)N3CCCCC3)c(C(F)(F)F)nc12,< 0
16,COc1cc(C2=NCCN2)cc2cc(-c3ccc(C4=NCCN4)cc3)oc12,100
17,O=C(Nc1cccc(Cl)c1)c1cnc(N2CCN(c3ccncc3)CC2)c(Cl)c1,87.9
18,CS(=O)(=O)N1CCC(CCn2nc(Cc3cccc4ccccc34)c3c(N)ncnc32)CC1,< 0
19,Cc1noc(C)c1C(=O)N1CCCC(c2[nH]c3c(C)cccc3c2-c2ccncc2)C1 (stereo not drawn),92.4
20,CNC1C(OC2C(OC3C(O)C(O)C(N=C(N)N)C(O)C3N=C(N)N)OC(C)C2(O)C=O)OC(CO)C(O)C1O (stereo not drawn),8.51

row,SMILES,growth inhibition [%]
1,COC(=O)c1c(NC(=O)c2cc3ccccc3oc2=O)sc2c1CCN(Cc1ccccc1)C2,1.3
2,CC(C)(C)C(=O)N(CCCCCCN1C[C@H](O)[C@@H](O)[C@H](O)[C@H]1CO)C1CCCCCC1,< 0
3,N=C(N)Nc1ccc(-c2ccc(-c3ccc(N=C(N)N)c(Cl)c3)o2)cc1Cl,88.2
4,CC(C)(C)c1cc(C(=O)Nc2cccnc2)cc(C(=O)Nc2cccnc2)c1,88.6
5,Clc1ccc(-n2cc(COc3ccnc4ccccc34)nn2)cc1,16
6,CCc1c(C)nc(-n2nc(C)cc2NC(=O)c2ccccc2SC)[nH]c1=O,79.9
7,CC(C)C(C(=O)Nc1ccc(S(=O)(=O)N(C)C)cc1)c1ccc(Cl)cc1 (stereo not drawn),90.3
8,COc1cc(OC)cc(C(=O)NCC2Cc3cc(Cl)cc(-c4ccncc4)c3O2)c1 (stereo not drawn),91.9
9,Cc1ccc2cc(C3NC(=O)c4ccccc4N3)c(Cl)nc2c1 (stereo not drawn),88.5
10,O=C(Nc1c(O)cccc1-c1nc2c(C(=O)O)cccc2o1)c1cc(-c2ccccc2)on1,< 0
11,C[C@H](C(N)=O)N1CCCC[C@@H]1c1ccc(OCc2cccc(F)c2)cc1,15.9
12,O=C(c1ccc(NCCO)cc1)C1C[C@H]1c1ccc(Cl)cc1 (stereo partly drawn),89
13,O[C@@H](c1cc(C(F)(F)F)nc2c(C(F)(F)F)cccc12)[C@H]1CCCCN1,85.5
14,Cc1nn2c(O)c3c(nc2c1-c1ccc(F)cc1)CCCC3,24.6
15,CN1CCC(NCc2cccc(-c3ccc(S(=O)(=O)NCc4ccccc4)cc3)c2)CC1,94.2
16,COc1cc(CN2CCC3(C=Cc4ccccc43)CC2)cc2c1OCO2,8.3
17,O=C(c1cc2ccccc2o1)N1CCN(Cc2ccc3c(c2)OCO3)CC1,< 0
18,CC(C)(C)[C@H]1CC[C@H](CC2=C(O)C(=O)c3ccccc3C2=O)CC1,93.4
19,CO[C@H]1/C=C\O[C@@]2(C)Oc3c(C)c(O)c4c(O)c(/c(=C/NN5CCN(C)CC5)c(O)c4c3C2=O)=N\C(=O)/C(C)=C\C=C/[C@H](C)[C@H](O)[C@@H](C)[C@@H](O)[C@@H](C)[C@H](OC(C)=O)[C@@H]1C,97.2
